Pf growth 96h: Primary qHTS for delayed death inhibitors of the malarial parasite plastid, 96 hour incubation. P. falciparum luciferase reporter growth, 96 h. Potency, µM (doses to about 28.7 µM), without a hit: at the top dose activity change, negative = inhibition, usual class: inhibitors. hit rate 6.9% among 320,000; also: % is scaled to controls: 0 for no effect and ±100 for the full control effect
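P. falciparum expressing integrated firefly luciferase grown in erythrocytes (2% hematocrit, 0.05% parasitemia final) with compounds for 96 hours at 37 C, 5% CO2. Growth inhibition read as loss of luminescence after adding luciferase detection reagent.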
RE007 growth inh: qHTS Assay for Inhibitors of the HIV-1 protein Vpr. S. pombe RE007 Vpr strain, BacTiter-Glo ATP luminescence, 24 h. Potency, µM (top dose mostly 92.2 µM), for inactives: at the top dose activity change, negative = less growth, most hits filed as inhibitors. hit rate 0.21% among 360,000; active = well fitted falling curve with a large enough effect; inconclusive = small, poorly fitted or top-dose-only effect; inactive = no such curve, though single readings can be large or run the other way; also: % is scaled to controls: 0 for no effect and ±100 for the full control effect; nearly all actives have a fitted effect of over 50% in size
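Fission yeast RE007 carrying one integrated HIV-1 vpr copy, seeded at OD 0.01 in PMG+AL medium with 23 nL pinned compound. Grown 24 h at 30 degrees; viability read by BacTiter-Glo luminescence after 5 min.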
Pf growth 48h: Primary qHTS for delayed death inhibitors of the malarial parasite plastid, 48 hour incubation | P. falciparum luciferase growth in erythrocytes, 48 h | Potency, µM (doses to about 28.7 µM), for the others: top-dose activity change, negative = inhibition, hits mostly inhibitors | AID 504832, 2011 | hit rate 5.9% among 310,000; also: % is scaled to controls: 0 for no effect and ±100 for the full control effect
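Read-out is firefly luciferase luminescence from an integrated reporter in P. falciparum, so falling signal marks reduced parasite growth. Infected erythrocytes were at 2% hematocrit and 0.1% parasitemia (final) in Albumax-supplemented RPMI 1640.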
NS1 inh: qHTS Assay for Inhibitors of Influenza NS1 Protein Function; Potency, µM (doses to about 46.1 µM), without a hit: top-dose activity, positive = more growth; hit rate 0.4% among 270,000; calls by dose curve; also: actives are rising curves; nearly all actives have a fitted effect of over 50% in size
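A cell-based growth assay was used: compounds that relieve NS1-induced slow growth of budding yeast raise OD600. Assay medium was yeast nitrogen base with ammonium sulphate and -URA supplement, pH 6.0, with 2% galactose.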
SARS PLP yeast: qHTS of Yeast-based Assay for SARS-CoV PLP | AID 485353, 2010 | Potency, µM (titrated, usually from 32.9 µM), without a hit: at the top dose activity, positive = growth rescue, usual class: activators | hit rate 0.19% among 330,000 | S. cerevisiae expressing SARS-CoV PLpro, growth rescue; calls by dose curve; also: 0% is about no effect; nearly all actives have a fitted effect of over 55% in size
* hit, by the source's call; ? = inconclusive; nt = not tested or not shown; [ ] = another dose, or the depositor's remark. Most compounds without a hit are left out; they make up all but 9.5% or so of the library. Unless noted, calls follow the shape of the dose curve; as a rule, active = well fitted inhibition curve with a large enough effect; inconclusive = small, poorly fitted or top-dose-only effect, or another doubt; inactive = no such curve, though single readings can be large or run the other way. Potency is read from the fitted curve at half-maximal effect.

SMILES	Pf growth 96h	RE007 growth inh	Pf growth 48h	NS1 inh	SARS PLP yeast
CN=C1SC(CC(=O)Nc2ccccc2F)C(=O)N1/N=C/c1ccc(O)c(OC)c1 (stereo not drawn)	-23.2%[5.75 µM]	2.1%	-18.4%	nt	-0.1%
CCNc1c(NS(=O)(=O)c2ccc(F)c(Cl)c2)c(=O)oc2ccccc12	18.6%	1.7%	-5.4%	8.9%	0.2%
CCOC(=O)C1CCCN(C(=O)c2ccc(S(=O)(=O)N3CCCC3)cc2)C1 (stereo not drawn)	-3.5%	-1.0%	-7.0%	nt	-5.1%
Cc1ccc(S(=O)(=O)N2CCCCC2)cc1NC(=O)c1cc2ccccc2o1	?	-11.6%	?	nt	3.6%
C=CCC1NS(=O)(=O)O[C@H](CCCC)[C@@H]1O (stereo partly drawn)	-8.1%	11.6%	39.4%	17.6%	5.7%
O=C(Cc1ccc(Cl)cc1)SCc1ccccc1	58.0%	0.5%	21.7%	nt	1.1%
c1ccc2c(c1)nnn2-c1ncnc2sc3c(c12)CCCC3	3.29µM*	-8.4%	0.0%	-57.1%	7.2%
C=CCNC(=O)N1CCCC(C(=O)c2cccc(OC(C)C)c2)C1 (stereo not drawn)	?	-19.1%	48.8%	-12.9%	-2.9%
OC(CNCc1ccccc1)(c1ccccc1)c1ccccc1	8.28µM*	1.5%	13.1µM*	-1.1%	-0.6%
CC(C)CNC(=O)Cn1nc(C(F)(F)F)c2c1CCCC2	10.4µM*	6.5%	19.6%	2.9%	0.1%
O=C(O)C1CCN(C(=O)CSc2nnc3ccccn23)CC1	nt	-12.6%	nt	nt	2.7%
Cc1cc(OCC(=O)c2ccc(F)cc2)ccc1N1C(=O)CCC1=O	9.28µM*	9.6%	2.1%	2.4%	1.9%
COc1ccc(C(=O)NCC(=O)OCCOc2ccc(Cl)cc2)cc1OC	nt	25.7%	nt	nt	16.9%
COCCN(C(=O)COC(=O)CCc1c[nH]c2ccccc12)c1c(N)n(Cc2ccccc2)c(=O)[nH]c1=O	18.4%	-1.0%	0.8%	nt	1.1%
COc1ccc(NC(=O)C2CCN(S(=O)(=O)c3ccc(N4CCCC4=O)cc3)CC2)cc1OC	13.1µM*	-9.1%	?	-3.4%	1.8%
O=C(Nc1cc(S(=O)(=O)N2CCOCC2)ccc1N1CCOCC1)c1cccc(Cl)c1	nt	3.2%	nt	nt	nt
CCOc1ccccc1CN1CCC(n2nccc2NC(=O)C2CCCC2)CC1	-11.2%	2.9%	11.7µM*	19.5%	3.9%
Cn1c(=O)c2c(nc(SCC(=O)NCC3CCCO3)n2Cc2ccc(F)cc2)n(C)c1=O (stereo not drawn)	22.2%	11.8%	?	-1.4%	1.0%
Cc1nc2ccc([N+](=O)[O-])cc2c(=O)n1Cc1ccc(Br)cc1	3.29µM*	-16.0%	4.2%	6.4%	-8.6%
Nc1c([N+](=O)[O-])cnnc1-c1ccccc1	?	6.4%	-9.7%	-1.4%	0.6%
Cc1oc2c(CN3CCOCC3)c(O)ccc2c(=O)c1-c1ccc(Cl)cc1	9.28µM*	-7.0%	?	-8.2%	0.5%
Oc1ccc(/C=N/Nc2nccnc2Cl)c(O)c1	?	-17.5%	nt	-99.3%	3.16µM*
CCN(CC(=O)NCc1ccc(F)cc1)C(=O)c1oc2ccccc2c1C	17.4%	-12.0%	?	11.8%	8.6%
CC(C)Cc1nnc(NC(=O)C2=COCCO2)s1	268.2%	-6.9%	267.2%	nt	4.0%
CS(=O)(=O)N1CCN(c2ccnc3cc(Cl)ccc23)CC1	?	2.5%	2.9%[5.75 µM]	nt	0.6%
SMILES	Pf growth 96h	RE007 growth inh	Pf growth 48h	NS1 inh	SARS PLP yeast
CN(Cc1ccco1)Cc1ccc(O)c2ncccc12	10.4µM*	nt	?	nt	-0.4%
COc1ccc(NC(=O)CN(c2ccc(OC)cc2)S(=O)(=O)c2c(C)nn(C)c2C)cc1	-4.0%	5.1%	?	-2.0%	-2.0%
COc1ccc2c(c1)C(C)=CC(C)(C)N2S(=O)(=O)c1ccc(NC(C)=O)cc1	-3.8%	5.1%	?	-5.4%	-0.6%
O=C(c1ccc2c(c1)OCO2)N(c1ccc(F)cc1)C1C=CS(=O)(=O)C1 (stereo not drawn)	0.0%	13.9%	?	-5.1%	-0.5%
Cc1onc(-c2ccccc2)c1C(=O)Nc1cc(C(F)(F)F)ccc1N1CCOCC1	-8.9%	0.8%	nt	?	-2.0%
COc1cc(C(=O)Nc2nc(-c3ccc(Cl)cc3)c(C)s2)ccc1OCC(=O)Nc1ccc(F)cc1	4.15µM*	30.5%	?	7.3%	1.4%
CCc1ccc(C(c2c(C)nn(-c3ccccc3)c2N)c2c(C)nn(-c3ccccc3)c2N)cc1	?	?	8.28µM*	-7.3%	-1.0%
CN(CC1CCCN(CCc2ccc(F)cc2)C1)C(=O)CCC(N)=O (stereo not drawn)	?	3.2%	?	-5.9%	1.8%
CC1=CC(C)(C)N2C(=O)C3(C(C#N)=C(N)Oc4cc(C)oc(=O)c43)c3cccc1c32 (stereo not drawn)	14.7µM*	-0.9%	?	-47.3%	-1.8%
CCOC(=O)N/N=C/c1ccc(OCCSc2ccc(Cl)cc2)c(OC)c1	2.08µM*	-14.5%	5.22µM*	-0.8%	11.8%
O=C(c1ccco1)N1CCN(CCOCCOc2cccc3ccccc23)CC1	11.7µM*	-10.9%	nt	-15.5%	3.1%
Cc1ccc(N(CC(=O)N2CCCCCC2)S(C)(=O)=O)cc1	nt	-8.5%	nt	nt	nt
COc1ncc(-c2ccc(N3C(c4ccsc4)=Cc4ccc(F)cc4C3CC(C)=O)cc2)cn1 (stereo not drawn)	nt	-11.0%	nt	nt	nt
CCOc1cc(S(=O)(=O)NCCc2cccc(C)c2)c(OCC)cc1-n1cnnn1	6.57µM*	10.6%	9.28µM*	-34.5%	-3.4%
O=C(O)c1ccc(C2SCC(=O)N2Cc2ccccc2)cc1 (stereo not drawn)	1.65µM*	0.6%	-3.9%	1.5%	-1.9%
CCOC(=O)N1CCC(N2Cc3cccc(C(=O)NCc4ccc5c(c4)OCO5)c3C2=O)CC1	?	6.2%	7.38µM*	-13.3%	-0.1%
Cc1cccc(CN2CCCC(C(=O)Nc3ccccc3Oc3cccnc3)C2)c1 (stereo not drawn)	-4.9%	3.3%	9.28µM*	0.0%	0.7%
O=C(C1=C(O)C(=O)N(CC2CCCO2)C1c1cccc(Cl)c1)c1ccco1 (stereo not drawn)	34.1%	33.8%	27.0%	6.9%	1.0%
Cc1ccc(C)c2[nH]c(=O)c(CN(Cc3cccs3)C(=S)NCc3ccco3)cc12	27.7%	-1.4%	10.4µM*	27.1%	19.6%
CC(C)NC(=O)C1(C)CSCC(=O)N1C1CC1 (stereo not drawn)	nt	5.4%	nt	nt	nt
Cc1ccc2[nH]c3c(c2c1)CN(C(=O)CN1CCCCC1)CC3	-3.5%	-1.0%	?	-2.1%	-4.1%
COC(=O)C1(Cc2ccccc2)NC(c2ccc(F)cc2)C2C(=O)N(C)C(=O)C21 (stereo not drawn)	34.4%	6.6%	-37.3%	10.5%	4.6%
Cc1ccc([C@H]2C(C(=O)O)=CC[C@@H](c3ccc4c(c3)OCO4)N2S(=O)(=O)c2ccc(C)cc2)cc1	nt	-6.5%	nt	nt	-1.3%

Compound activity: PubChem, National Center for Advancing Translational Sciences (NCATS)
